Bioassay records: PubChem BioAssay, National Center for Advancing Translational Sciences (NCATS)
TDP1 cell CPT – growth inhibition of DT40 Tdp1-/-;hTDP1 cells with camptothecin (screen for TDP1 inhibitors) | chicken DT40 Tdp1-/-;hTDP1 cells + 20 nM CPT, ATP luminescence, 48 h | Potency, µM (titrated, usually from 46.2 µM), hits mostly inhibitors | actives 12% (n = 420,000) | AID 686979; also: nearly all actives have a fitted effect of over 55% in size
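Cell growth measured by CellTiter-Glo luminescence after a minimum 48 h, 37 C compound exposure with 20 nM CPT in Tdp1-knockout DT40 cells stably expressing hTDP1, seeded 400/well; qHTS titration format.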
CtBP-E1A inh – blocks the CtBP interaction with E1A | AlphaScreen GST-E1A/His-CtBP binding, 1536-well; hits give low values | actives 0.49% (n = 340,000) | AID 651724 | activity change, % (no concentration beside the values); in the data active = activity change below about -65%; inconclusive = mostly about -30% to -63%
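GST-E1A and His-tagged CtBP (125 nM each as 5X stock) were preincubated with pin-transferred compound for 2 h at 37 °C in the dark, then glutathione donor and nickel acceptor beads were added for 1 h before AlphaScreen reading.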
TDP1 cell noCPT – qHTS for Inhibitors of human tyrosyl-DNA phosphodiesterase 1 (TDP1): qHTS in cells in absence of CPT; DT40 Tdp1-/- hTDP1 cells, no CPT, ATP luminescence, 48 h; AID 686978, 2013; Potency, µM (titrated, usually from 46.2 µM), usual class: inhibitors; actives 15% (n = 420,000); also: nearly all actives have a fitted effect of over 55% in size
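Chicken DT40 Tdp1-/- cells stably complemented with human TDP1 were seeded at 400 cells/well with DMSO in place of 20 nM camptothecin. After compound pinning, cells grew at least 48 hr at 37 °C; viability read by CellTiter-Glo luminescence.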
Six1-Eya2 blk – inhibitors of human Six1/Eya2 interaction. Q15475+O00167. activity change, % (concentration not given with the values). AlphaScreen GST-Six1/His-Eya2 binding, biochemical; hits give low values. AID 651725. actives 0.56% (n = 360,000); in the data active = activity change below about -65%; inconclusive = mostly about -30% to -63%
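Homogeneous AlphaScreen proximity assay pairing GST-Six1 with His-tagged Eya2 (added as 5X mix: 250 nM and 500 nM) in 50 mM Tris pH 8.0, 300 mM NaCl, 1 mM TCEP. Glutathione donor and nickel acceptor beads; 1 h, 37 °C, dark.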
TDP1 block – inhibitors of human tyrosyl-DNA phosphodiesterase TDP1. Q9NUW8. Potency, µM (doses to about 130 µM), usual class: inhibitors. AID 485290. actives 0.28% (n = 350,000). recombinant TDP1, AlphaScreen DNA substrate cleavage; also: nearly all actives have a fitted effect of over 40% in size
Target sequence (Q9NUW8 whole entry, looked up): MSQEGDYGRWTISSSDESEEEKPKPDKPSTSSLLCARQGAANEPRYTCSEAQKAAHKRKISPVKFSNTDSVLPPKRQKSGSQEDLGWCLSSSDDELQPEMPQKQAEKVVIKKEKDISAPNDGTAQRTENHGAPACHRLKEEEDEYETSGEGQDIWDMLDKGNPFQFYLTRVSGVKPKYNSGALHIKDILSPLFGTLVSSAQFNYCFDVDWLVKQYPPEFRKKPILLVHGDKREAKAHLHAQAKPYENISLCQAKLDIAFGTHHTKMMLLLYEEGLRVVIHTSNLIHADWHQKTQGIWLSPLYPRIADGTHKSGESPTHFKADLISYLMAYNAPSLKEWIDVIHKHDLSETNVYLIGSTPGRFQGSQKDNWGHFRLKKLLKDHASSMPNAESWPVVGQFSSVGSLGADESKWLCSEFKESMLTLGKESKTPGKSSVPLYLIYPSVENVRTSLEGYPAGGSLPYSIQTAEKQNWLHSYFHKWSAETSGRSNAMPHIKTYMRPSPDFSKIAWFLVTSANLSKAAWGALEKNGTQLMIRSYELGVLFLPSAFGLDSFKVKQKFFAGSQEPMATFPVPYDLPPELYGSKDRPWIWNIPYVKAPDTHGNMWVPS
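Tdp1 1 nM final; 15 min RT w/ cpd; substrate 15 nM, 5 min; beads 10 ug/ml, 10 min; AlphaScreen read. Neg ctrl: no enzyme.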
IL1B secr inh – blocks inflammasome-driven IL-1 beta release. THP-1 LPS/ATP IL-1B secretion, AlphaLISA, 16 h; hits give low values. activity change, % at 57.5 µM. actives 4.7% (n = 360,000); in the data active = activity change below about -50%; inconclusive = mostly about -30% to -49%
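THP-1 cells pretreated 1 hr with compounds (up to 57.5 uM final), then stimulated with LPS (250 ng/mL final) plus ATP (1.25 mM final); secreted IL-1B measured by AlphaLISA after 16 hr, decreased signal indicating inhibition.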
Each line names hits and unclear results; the compound was inactive in the other large screens. In the library only some 18% were active in any assay of this set; here they are far more common. Unless noted, calls follow the shape of the dose curve; as a rule, active = well fitted curve in the direction sought with a large enough effect; inconclusive = small, poorly fitted or top-dose-only effect, or another doubt; inactive = no such curve, though single readings can be large; an effect the other way counts as inactive or inconclusive.

Cc1cccc(-n2cnc(C(=O)N/N=C\c3ccc(Br)cc3)c2)n1	none
CCN(CC)c1ccc(/C=N/N=C(c2ccccc2)c2ccccc2)c(O)c1	TDP1 cell CPT inconclusive, CtBP-E1A inh inconclusive, TDP1 cell noCPT 20.6µM
Cn1c(/C(C#N)=C/c2ccc(C(F)(F)F)cc2)nc2ccccc21	TDP1 cell CPT 21µM, TDP1 cell noCPT 13µM (no result: CtBP-E1A inh, Six1-Eya2 blk, IL1B secr inh)
COc1ccc(C)cc1N/C(N)=N/c1nc(C)cc(C)n1	TDP1 cell CPT 21µM, TDP1 cell noCPT 16µM, IL1B secr inh -98
COc1ccc(C2=Nn3c(nnc3-c3ccccn3)SC2)cc1	TDP1 cell CPT inconclusive, CtBP-E1A inh inconclusive, TDP1 cell noCPT inconclusive, Six1-Eya2 blk -67
CCOC(=O)[C@]12CCC=C1N(Cc1ccccc1)C(=O)[C@H](CC(=O)NCc1cccc3ccccc13)C2	TDP1 cell CPT inconclusive, TDP1 cell noCPT inconclusive (no result: TDP1 block)
Cn1cc(CN2CCC(C(=O)Nc3cccc(-c4cccc(F)c4)c3)CC2)cn1	TDP1 cell CPT inconclusive, TDP1 cell noCPT inconclusive
Cc1ccc(C)c(S(=O)(=O)Nc2ccccc2C(=O)Nc2cc(C)on2)c1	TDP1 cell CPT 16.4µM, TDP1 cell noCPT inconclusive
C[C@@H]1C=C(C(=O)NC2CC2)O[C@H](OCc2ccc(CO)cc2)C1	none
Cc1ccc(C)c(C(=O)COC(=O)c2cc([N+](=O)[O-])ccc2N2CCOCC2)c1	TDP1 cell CPT inconclusive, TDP1 cell noCPT inconclusive
O=C(O)CC(c1cccc(C(F)(F)F)c1)N1CCS(=O)(=O)CC1 (centres undefined)	none
CC(C)C(=O)Nc1ccc(NC(=S)NC(=O)c2ccccc2F)cc1	none
O=C(CSc1nc2ccccc2o1)NCCOc1ccccc1	none
CCCCCc1cc(=O)oc2c(C(CCN3CCCC3)c3ccc(N(C)C)cc3)c(OC)cc(OC)c12 (centres undefined)	TDP1 cell CPT 15µM, CtBP-E1A inh inconclusive, TDP1 cell noCPT 8.2µM, Six1-Eya2 blk inconclusive, IL1B secr inh -76
COc1ccc(N/C(N)=N/c2nc(C)cc(=O)[nH]2)cc1	none (no result: TDP1 block)
O=C1C(c2ccc(C(F)(F)F)cc2)=C(Nc2ccc(Cl)cc2)c2ccccc21	TDP1 cell CPT 16.4µM, TDP1 cell noCPT 11.6µM (no result: CtBP-E1A inh, Six1-Eya2 blk, IL1B secr inh)
O=C(CN1C(=O)c2cccnc2Oc2ccc(Cl)cc21)NC1CCCCC1	TDP1 cell CPT inconclusive (no result: TDP1 block)
CC(C)C[C@@H](CN1CCC[C@@H]1CN1C(=O)C(=O)NC[C@@H]1Cc1ccccc1)N1C[C@H](Cc2ccccc2)N(CC2CCCCC2)C(=O)C1=O	TDP1 cell CPT inconclusive, TDP1 cell noCPT 16µM, IL1B secr inh inconclusive (no result: TDP1 block)
O=C(CC1C[C@H](C(=O)N2CCCCC2)[C@@]2(CCc3ccccc3)c3[nH]c4ccccc4c3CCN2C1=O)NCc1ccco1 (some centres undefined)	TDP1 cell CPT 13µM, TDP1 cell noCPT 20.6µM, IL1B secr inh -60.0
CCCc1cc(=O)oc2cc(C)cc(OC(=O)c3ccco3)c12	TDP1 cell CPT 23µM, TDP1 cell noCPT 18µM
CCOc1ccc(Cl)cc1-c1cc(C(=O)Nc2ccc(OC)cc2OC)[nH]n1	TDP1 cell CPT inconclusive, TDP1 cell noCPT 18µM (no result: TDP1 block)
Cc1cccc(-n2c(-c3cccc([N+](=O)[O-])c3)nc3nc4ccccc4nc32)c1	none (no result: TDP1 cell CPT, CtBP-E1A inh, TDP1 cell noCPT, Six1-Eya2 blk, IL1B secr inh)
COc1ccc(/C(C)=N/NC(=S)NCc2ccco2)cc1	TDP1 cell CPT 2.9µM, TDP1 cell noCPT 1.5µM, Six1-Eya2 blk inconclusive
Cc1cccc2nc(-c3ccco3)c(Nc3ccccc3)n12	TDP1 cell CPT inconclusive, TDP1 cell noCPT inconclusive (no result: CtBP-E1A inh)
O=C1CSC(c2ccccc2O)N1Cc1ccccc1 (centres undefined)	TDP1 cell CPT inconclusive (no result: TDP1 block)
CCOC(=O)c1ccc(NC(=O)c2c(NCc3cc(OC)c(OC)cc3OC)sc3c2CCCC3)cc1	TDP1 cell CPT 23µM, TDP1 cell noCPT inconclusive (no result: CtBP-E1A inh, Six1-Eya2 blk, IL1B secr inh)
Cc1cc(C)nc(SCC(=O)N/N=C/C=C/c2ccccc2)n1	TDP1 cell CPT inconclusive, TDP1 cell noCPT inconclusive
CC(C)Cc1nnc(NC(=O)CCC(=O)N2CCN(Cc3ccc(F)cc3)CC2)s1	TDP1 cell CPT inconclusive
O=C(NCCc1ccccc1)c1cc([N+](=O)[O-])ccc1N1CCOCC1	TDP1 cell CPT inconclusive
COc1ccc(C)cc1NC(=O)c1ccc(OC(F)F)cc1	none
Cc1cc(NC(=O)CS(=O)(=O)c2cn(Cc3cccc(C(F)(F)F)c3)c3ccccc23)no1	TDP1 cell CPT inconclusive, TDP1 cell noCPT 21µM (no result: TDP1 block)
CCn1c(=S)sc2c(=O)n(-c3ccccc3)c(SCC(=O)NCc3ccco3)nc21	TDP1 cell CPT 17.8µM, TDP1 cell noCPT inconclusive
c1ccc(-c2csc(NNC3=NCCCCC3)n2)cc1	TDP1 cell CPT 2.1µM, TDP1 cell noCPT 1.8µM
CCOC(=O)C1(Cc2cccc(OC)c2)CCN(Cc2cccnc2)CC1	TDP1 cell CPT inconclusive, TDP1 cell noCPT 29µM
Clc1ccc2oc(-c3ccccc3)cc(=NCCCN3CCOCC3)c2c1	TDP1 cell CPT inconclusive, TDP1 cell noCPT inconclusive, IL1B secr inh -91
CCc1nnc(NC(=O)CCC(=O)N2CCN(Cc3ccc(Cl)cc3)CC2)s1	TDP1 cell CPT 18µM, TDP1 cell noCPT 23µM
O=C(COC(=O)Cn1cnc2ccccc21)NCCc1ccccc1	none
C[C@@H]1CN([C@@H](C)CO)S(=O)(=O)c2ccc(-c3cccc(C#N)c3)cc2O[C@@H]1CN(C)C(=O)c1ccc(F)cc1	TDP1 cell CPT inconclusive, TDP1 cell noCPT 20.6µM (no result: TDP1 block)
COc1ccc2sc(-c3ccc(S(C)(=O)=O)cc3)c(C#CCO)c2c1	TDP1 cell CPT 15µM, CtBP-E1A inh inconclusive, TDP1 cell noCPT 21µM, IL1B secr inh -55
CSc1ccc(OC2(C)CCN(Cc3ccccc3)C2)cc1 (centres undefined)	TDP1 cell CPT inconclusive, TDP1 cell noCPT inconclusive (no result: TDP1 block)
